Results on one sequence are retold here after PMC7862700, “An all-to-all approach to the identification of sequence-specific readers for epigenetic DNA modifications on cytosine”.

What all share (test): DAPPL (digital affinity profiling via proximity ligation, sequencing); 10 mM Tris-HCl pH 7.5, 50 mM NaCl, 1 mM DTT, 4% glycerol, room temperature, 30 min; GST-TFs on glutathione beads, 16-mer random dsDNA library, 0.1% formaldehyde crosslink after washing; high values mean tight binding
Common to all, as to settings: protein: recombinant; tags: N-terminal GST; dsDNA, one strand shown

In one test the target is T1, FLI1 (Homo sapiens, UniProt Q01543 1-452).
T1 sequence: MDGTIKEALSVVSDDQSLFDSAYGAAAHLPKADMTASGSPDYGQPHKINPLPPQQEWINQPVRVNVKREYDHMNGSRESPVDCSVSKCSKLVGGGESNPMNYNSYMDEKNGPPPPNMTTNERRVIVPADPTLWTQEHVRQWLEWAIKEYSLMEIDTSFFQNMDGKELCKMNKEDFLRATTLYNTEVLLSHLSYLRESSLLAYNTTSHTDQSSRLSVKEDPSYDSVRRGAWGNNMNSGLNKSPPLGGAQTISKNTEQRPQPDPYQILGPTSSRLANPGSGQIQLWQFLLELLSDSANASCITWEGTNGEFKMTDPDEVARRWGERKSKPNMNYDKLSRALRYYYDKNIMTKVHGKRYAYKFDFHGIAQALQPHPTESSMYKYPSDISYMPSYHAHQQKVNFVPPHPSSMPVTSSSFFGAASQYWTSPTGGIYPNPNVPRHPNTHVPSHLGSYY
In outline: (§1)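 Sequencing on an Illumina NextSeq500 followed washing, crosslinking with 0.1% formaldehyde, proximity ligation (BsaI/T4 ligase, 1 h, 37 °C) and PCR amplification of pools that had been incubated for 30 min at room temperature with 200 nmole of a random double-stranded 16-mer DNA library in Tris/NaCl/DTT/glycerol buffer. Each pool held DNA-barcoded human transcription factors, expressed in yeast as GST fusions and captured on glutathione beads, plus a tag-only sample. Binding signal is a hexamer's read frequency for a factor divided by its frequency in the tag-only sample.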

A further test deals with T2, ELK1 (Homo sapiens, UniProt P19419 1-428).
T2 sequence: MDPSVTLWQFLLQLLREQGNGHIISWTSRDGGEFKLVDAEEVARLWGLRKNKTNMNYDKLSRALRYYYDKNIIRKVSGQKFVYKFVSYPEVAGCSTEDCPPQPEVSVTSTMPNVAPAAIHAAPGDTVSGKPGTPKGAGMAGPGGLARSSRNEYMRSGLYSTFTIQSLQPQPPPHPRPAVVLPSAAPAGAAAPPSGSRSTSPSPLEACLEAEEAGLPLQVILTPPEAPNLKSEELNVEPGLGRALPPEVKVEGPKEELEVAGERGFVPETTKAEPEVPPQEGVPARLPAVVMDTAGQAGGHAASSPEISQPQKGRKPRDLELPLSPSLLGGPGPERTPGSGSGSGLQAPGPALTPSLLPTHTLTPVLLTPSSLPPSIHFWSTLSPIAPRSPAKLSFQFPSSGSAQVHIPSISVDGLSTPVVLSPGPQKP
A digest of the protocol: as §1

In the next test the target is T3, ERG (Homo sapiens, UniProt P11308 1-479).
T3 sequence: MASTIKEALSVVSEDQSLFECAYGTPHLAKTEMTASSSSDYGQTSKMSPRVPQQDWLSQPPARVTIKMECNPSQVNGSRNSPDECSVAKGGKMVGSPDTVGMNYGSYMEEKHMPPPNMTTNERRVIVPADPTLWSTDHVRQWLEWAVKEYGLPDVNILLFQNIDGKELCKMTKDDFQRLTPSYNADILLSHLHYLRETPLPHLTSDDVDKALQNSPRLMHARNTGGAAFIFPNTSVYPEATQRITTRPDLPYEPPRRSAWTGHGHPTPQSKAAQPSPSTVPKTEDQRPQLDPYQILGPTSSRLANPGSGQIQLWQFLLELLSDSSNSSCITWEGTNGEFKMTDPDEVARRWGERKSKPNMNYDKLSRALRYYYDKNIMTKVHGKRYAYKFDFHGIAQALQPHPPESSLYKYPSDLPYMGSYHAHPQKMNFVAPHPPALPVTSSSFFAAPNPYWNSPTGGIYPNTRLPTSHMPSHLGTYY
A digest of the protocol:
as §1

The next test deals with ELF1 (Homo sapiens, UniProt P32519 1-619). A digest of the protocol: as §1
For another test, the target named is SPIB (Homo sapiens, UniProt Q01892 1-262). In outline: as §1
The next test deals with T4, ELK3 (Homo sapiens, UniProt P41970 1-407).
T4 sequence: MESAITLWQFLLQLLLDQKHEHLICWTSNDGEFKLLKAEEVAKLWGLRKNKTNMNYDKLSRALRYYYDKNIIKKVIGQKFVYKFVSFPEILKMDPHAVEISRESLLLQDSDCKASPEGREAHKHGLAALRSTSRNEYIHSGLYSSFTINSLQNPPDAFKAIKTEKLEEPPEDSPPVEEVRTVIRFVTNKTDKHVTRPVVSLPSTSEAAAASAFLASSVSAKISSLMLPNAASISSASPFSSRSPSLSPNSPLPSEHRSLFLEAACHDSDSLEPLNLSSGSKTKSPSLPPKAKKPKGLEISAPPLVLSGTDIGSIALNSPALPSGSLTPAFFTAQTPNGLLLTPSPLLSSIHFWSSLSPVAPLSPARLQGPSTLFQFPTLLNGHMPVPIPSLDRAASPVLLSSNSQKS
A digest of the protocol:
as §1

The target of a further test is T5, FEV (Homo sapiens, UniProt Q99581 1-238).
T5 sequence: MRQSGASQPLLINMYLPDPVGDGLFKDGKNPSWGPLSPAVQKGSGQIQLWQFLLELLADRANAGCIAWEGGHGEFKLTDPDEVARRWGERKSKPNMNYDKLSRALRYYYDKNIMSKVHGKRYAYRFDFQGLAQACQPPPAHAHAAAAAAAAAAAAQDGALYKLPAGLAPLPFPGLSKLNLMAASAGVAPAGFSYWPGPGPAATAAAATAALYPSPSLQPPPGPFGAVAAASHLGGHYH
In outline:
as §1

A further test deals with ETV5 (Homo sapiens, UniProt P41161 1-510). In outline:
as §1

The next test concerns the target T6, SPIC (Homo sapiens, UniProt Q8N5J4 1-248).
T6 sequence: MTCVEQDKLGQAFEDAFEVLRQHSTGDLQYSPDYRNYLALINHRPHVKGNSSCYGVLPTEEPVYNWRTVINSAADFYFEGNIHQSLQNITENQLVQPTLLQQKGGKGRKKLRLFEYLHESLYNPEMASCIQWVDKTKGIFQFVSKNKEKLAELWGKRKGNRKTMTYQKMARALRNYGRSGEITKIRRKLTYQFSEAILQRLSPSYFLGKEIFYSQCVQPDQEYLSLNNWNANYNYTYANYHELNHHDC
In outline: as §1

The next test deals with ELF4 (Homo sapiens, UniProt Q99607 1-663). In outline:
as §1

The target of a further test is ETV1 (Homo sapiens, UniProt P50549 1-477). In outline: as §1
A further test deals with T7, ETV3L (Homo sapiens, UniProt Q6ZN32 1-361).
T7 sequence: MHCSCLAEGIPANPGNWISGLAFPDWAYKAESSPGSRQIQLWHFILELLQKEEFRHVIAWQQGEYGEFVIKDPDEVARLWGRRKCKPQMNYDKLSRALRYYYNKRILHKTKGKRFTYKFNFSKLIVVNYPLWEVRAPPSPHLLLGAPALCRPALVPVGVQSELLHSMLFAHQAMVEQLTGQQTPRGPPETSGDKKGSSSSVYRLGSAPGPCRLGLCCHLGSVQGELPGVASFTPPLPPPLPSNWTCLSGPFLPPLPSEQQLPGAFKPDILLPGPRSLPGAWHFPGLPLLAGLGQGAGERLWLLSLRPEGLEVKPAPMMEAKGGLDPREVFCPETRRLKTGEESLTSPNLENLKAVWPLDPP
In outline:
as §1

The next test has as its target T8, ETV3 (Homo sapiens, UniProt P41162-2 1-143).
T8 sequence: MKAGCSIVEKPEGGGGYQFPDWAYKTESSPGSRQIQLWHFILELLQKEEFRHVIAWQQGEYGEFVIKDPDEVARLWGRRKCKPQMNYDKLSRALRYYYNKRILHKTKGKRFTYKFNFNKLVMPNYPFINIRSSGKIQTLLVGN
In outline:
as §1

The next test concerns the target ETV6 (Homo sapiens, UniProt P41212 1-452). In outline:
as §1

ELF4, sequence (Q99607 whole entry): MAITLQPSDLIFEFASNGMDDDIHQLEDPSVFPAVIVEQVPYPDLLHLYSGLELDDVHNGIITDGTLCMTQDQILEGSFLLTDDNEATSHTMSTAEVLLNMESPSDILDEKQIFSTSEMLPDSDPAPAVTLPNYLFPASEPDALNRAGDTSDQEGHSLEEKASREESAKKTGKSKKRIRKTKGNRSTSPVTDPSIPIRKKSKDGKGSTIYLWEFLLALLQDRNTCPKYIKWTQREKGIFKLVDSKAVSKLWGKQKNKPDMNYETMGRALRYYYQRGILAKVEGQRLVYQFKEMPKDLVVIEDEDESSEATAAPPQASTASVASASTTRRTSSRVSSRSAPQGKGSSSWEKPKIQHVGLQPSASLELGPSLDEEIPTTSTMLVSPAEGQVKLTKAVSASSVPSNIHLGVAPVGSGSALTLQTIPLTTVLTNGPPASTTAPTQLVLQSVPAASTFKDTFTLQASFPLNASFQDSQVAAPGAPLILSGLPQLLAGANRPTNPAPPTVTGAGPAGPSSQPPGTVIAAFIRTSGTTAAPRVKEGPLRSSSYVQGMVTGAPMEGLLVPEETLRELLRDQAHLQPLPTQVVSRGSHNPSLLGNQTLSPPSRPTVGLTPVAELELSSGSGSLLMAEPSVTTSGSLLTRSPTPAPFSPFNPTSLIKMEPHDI
ETV5, sequence (P41161 whole entry): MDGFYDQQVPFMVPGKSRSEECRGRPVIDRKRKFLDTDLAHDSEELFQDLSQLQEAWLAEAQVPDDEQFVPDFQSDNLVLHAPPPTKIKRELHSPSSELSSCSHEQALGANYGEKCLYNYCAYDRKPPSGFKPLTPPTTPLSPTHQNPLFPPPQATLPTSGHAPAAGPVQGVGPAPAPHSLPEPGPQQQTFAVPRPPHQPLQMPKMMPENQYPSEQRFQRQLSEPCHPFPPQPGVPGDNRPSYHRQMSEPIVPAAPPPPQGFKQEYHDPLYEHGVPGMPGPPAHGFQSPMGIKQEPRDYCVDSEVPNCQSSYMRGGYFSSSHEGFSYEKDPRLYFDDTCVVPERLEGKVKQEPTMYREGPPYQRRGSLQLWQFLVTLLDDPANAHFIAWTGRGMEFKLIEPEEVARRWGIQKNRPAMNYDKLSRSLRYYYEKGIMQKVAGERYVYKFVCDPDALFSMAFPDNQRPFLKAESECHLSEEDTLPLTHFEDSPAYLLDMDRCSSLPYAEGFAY
ELF1, sequence (P32519 whole entry): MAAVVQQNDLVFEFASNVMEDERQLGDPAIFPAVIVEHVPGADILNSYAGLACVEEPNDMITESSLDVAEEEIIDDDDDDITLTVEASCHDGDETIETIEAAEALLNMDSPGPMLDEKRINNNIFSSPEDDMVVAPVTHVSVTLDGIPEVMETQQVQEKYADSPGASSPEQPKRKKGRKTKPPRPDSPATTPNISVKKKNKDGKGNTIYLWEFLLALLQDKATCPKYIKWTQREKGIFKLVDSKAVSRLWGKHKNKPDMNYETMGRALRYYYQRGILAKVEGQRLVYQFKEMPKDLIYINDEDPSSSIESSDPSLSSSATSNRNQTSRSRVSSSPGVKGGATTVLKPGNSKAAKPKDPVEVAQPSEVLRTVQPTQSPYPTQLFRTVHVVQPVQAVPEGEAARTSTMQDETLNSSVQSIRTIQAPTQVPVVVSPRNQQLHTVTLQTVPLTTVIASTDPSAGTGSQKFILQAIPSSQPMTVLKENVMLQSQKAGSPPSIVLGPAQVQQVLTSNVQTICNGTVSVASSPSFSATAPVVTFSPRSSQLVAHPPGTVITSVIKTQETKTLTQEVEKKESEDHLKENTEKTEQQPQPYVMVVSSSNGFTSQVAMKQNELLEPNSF
ETV6, sequence (P41212 whole entry): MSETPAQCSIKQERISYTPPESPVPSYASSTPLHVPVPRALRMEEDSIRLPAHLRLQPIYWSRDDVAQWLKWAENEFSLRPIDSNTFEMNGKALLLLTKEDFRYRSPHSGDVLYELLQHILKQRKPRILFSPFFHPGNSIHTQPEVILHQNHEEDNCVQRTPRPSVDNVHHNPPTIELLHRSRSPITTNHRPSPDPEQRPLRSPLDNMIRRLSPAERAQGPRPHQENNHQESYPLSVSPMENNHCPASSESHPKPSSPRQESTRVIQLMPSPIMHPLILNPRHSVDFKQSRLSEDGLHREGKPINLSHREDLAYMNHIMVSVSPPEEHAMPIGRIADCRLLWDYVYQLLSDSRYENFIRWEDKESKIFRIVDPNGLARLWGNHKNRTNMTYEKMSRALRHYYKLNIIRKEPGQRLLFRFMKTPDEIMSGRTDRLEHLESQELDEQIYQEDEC
ETV1, sequence (P50549 whole entry): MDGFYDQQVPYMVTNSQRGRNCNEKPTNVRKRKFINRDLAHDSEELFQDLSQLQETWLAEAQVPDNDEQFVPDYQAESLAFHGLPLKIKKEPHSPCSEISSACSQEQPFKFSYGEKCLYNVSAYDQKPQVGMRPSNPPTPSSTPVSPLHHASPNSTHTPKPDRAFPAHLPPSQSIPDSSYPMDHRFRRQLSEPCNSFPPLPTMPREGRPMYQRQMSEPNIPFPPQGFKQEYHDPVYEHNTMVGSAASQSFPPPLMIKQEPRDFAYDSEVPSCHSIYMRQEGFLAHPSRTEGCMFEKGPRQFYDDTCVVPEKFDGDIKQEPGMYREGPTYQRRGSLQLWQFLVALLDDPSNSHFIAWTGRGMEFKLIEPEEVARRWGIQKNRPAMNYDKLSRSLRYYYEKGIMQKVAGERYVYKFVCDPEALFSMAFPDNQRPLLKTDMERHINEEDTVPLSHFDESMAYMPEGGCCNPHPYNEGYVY
SPIB, sequence (Q01892 whole entry): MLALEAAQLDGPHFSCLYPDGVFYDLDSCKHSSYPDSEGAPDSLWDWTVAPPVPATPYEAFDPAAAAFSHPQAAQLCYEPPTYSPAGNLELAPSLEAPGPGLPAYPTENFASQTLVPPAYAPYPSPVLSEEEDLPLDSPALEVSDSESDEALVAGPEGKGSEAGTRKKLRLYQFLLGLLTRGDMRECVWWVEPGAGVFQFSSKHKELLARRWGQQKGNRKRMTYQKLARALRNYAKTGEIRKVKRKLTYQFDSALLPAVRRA

GCCCCA: the binding signal with FLI1 is 1.06 fold enrichment (6-mer frequency, TF over GST control); in the test with ELK1 it was 1.04 fold enrichment (6-mer frequency, TF over GST control); with ERG, 1.1 fold enrichment (6-mer frequency, TF over GST control); in the test with ELF1 it was 1.05 fold enrichment (6-mer frequency, TF over GST control); with SPIB, 1 fold enrichment (6-mer frequency, TF over GST control); with ELK3, 1.1 fold enrichment (6-mer frequency, TF over GST control). For the same sequence, the binding signal with FEV was 1.07 fold enrichment (6-mer frequency, TF over GST control); in the test with ETV5, 1.02 fold enrichment (6-mer frequency, TF over GST control); with SPIC it was 1.05 fold enrichment (6-mer frequency, TF over GST control); with ELF4 it was 1.07 fold enrichment (6-mer frequency, TF over GST control); with ETV1, 1.03 fold enrichment (6-mer frequency, TF over GST control); with ETV3L, 1.12 fold enrichment (6-mer frequency, TF over GST control). Also, the binding signal in the test with ETV3 is 1.06 fold enrichment (6-mer frequency, TF over GST control); with ETV6, 1.03 fold enrichment (6-mer frequency, TF over GST control).
